This is an account of results in PubChem BioAssay (NCI).

Molecules are shown by their SMILES. The panel holds about 83,000 compounds, 20% with a hit somewhere; the sample as a whole holds those more often.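 Cell lines were cultured in 96-well plates, exposed to a single compound concentration, and assessed for percent growth 48 hours later.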 Values without a mark were called inactive. Calls of active or inactive are those of the source. Rule for the calls: active = growth percent below 10; inactive = the rest.

Test systems include SK-MEL-2 melanoma; SN12C renal; UO-31 renal; TK-10 renal; ACHN renal; CAKI-1 renal; A498 renal; CCRF-CEM leukemia; MOLT-4 leukemia.
What all share (experiment): NCI-60 one-dose screen, 48 h (100 = growth as untreated, 0 = no growth, -100 = all killed)
Details in all cases: 10 µM unless noted

With `COc1cc(OC)c(/C=C/c2c3ccccc3cc[n+]2C)c(OC)c1`, the growth was 20.4% with SK-MEL-2 melanoma; 14.2% in the test on SN12C renal; 75.5% with UO-31 renal; 42.1% in the test on TK-10 renal; 71.5% in the test on ACHN renal; 67.8% in the test with CAKI-1 renal. The growth in the test on A498 renal was 36.6%; in the test on CCRF-CEM leukemia, 18.2%; in the test with MOLT-4 leukemia, 14.7%.
Take `CCC[CH2][Sn]1([CH2]CCC)[O]C2C(CO)OC(n3ccc(N)nc3=O)C2[O]1` (configuration not stated): the growth in the test on SK-MEL-2 melanoma is -91.9% (active); in the test with UO-31 renal, -78.2% (active); in the test with TK-10 renal it was -98.2% (active); with ACHN renal, -83.9% (active); with CAKI-1 renal, -82.7% (active); with A498 renal, -94.5% (active). Further, the growth with CCRF-CEM leukemia was -30.7% (active); in the test with MOLT-4 leukemia, -26.6% (active).
Regarding `CC1(C)OCC(COC(c2ccccc2)(c2ccccc2)c2ccccc2)O1` (configuration not stated), the growth is 83.3% in the test on SK-MEL-2 melanoma; 102% with SN12C renal; 85.7% with UO-31 renal; 88.5% with TK-10 renal; 97.6% with ACHN renal; 89.1% in the test on CAKI-1 renal. In addition, the results for the growth in the test with A498 renal, with CCRF-CEM leukemia and in the test on MOLT-4 leukemia were 57.2%, 102% and 93.1%, respectively.
Consider `CCCCCCCCCCCC(=O)OC(C)C(=O)NCCCC` (configuration not stated), for which the growth is 108% with SK-MEL-2 melanoma; 102% with SN12C renal; 94.5% in the test on UO-31 renal; 90.8% in the test with TK-10 renal; 116% in the test with ACHN renal; 99.1% in the test with CAKI-1 renal. In addition, the growth in the test on CCRF-CEM leukemia is 101%; with MOLT-4 leukemia it was 87.7%.
As to `Oc1c(Cl)cc(Cl)cc1C=NCC1CCC(CN=Cc2cc(Cl)cc(Cl)c2O)CC1` (configuration not stated), the growth in the test on SK-MEL-2 melanoma is 92.9%; with UO-31 renal it was 45.8%; in the test with TK-10 renal, 124%; in the test with ACHN renal, 101%; in the test with CAKI-1 renal, 91.7%; in the test with A498 renal, 113%. Further, the growth is 59% with CCRF-CEM leukemia and 78.1% in the test with MOLT-4 leukemia.
As for `Cc1onc(-c2ccccc2)c1C(=O)N/N=C/c1cc(Cl)cc(Cl)c1O`, the growth with SK-MEL-2 melanoma is 37.7%; with UO-31 renal, 1.5% (active); with TK-10 renal, 40.1%; with ACHN renal, 22.1%; in the test with CAKI-1 renal, 8.2% (active); with A498 renal, 81.2%. The growth in the test on CCRF-CEM leukemia was 21.9%; in the test with MOLT-4 leukemia, 19.2%.
`Cc1ccc(Nc2ccc(O)c3c2C(=O)c2c(O)ccc(Nc4ccc(C)cc4)c2C3=O)cc1`: the growth in the test on SK-MEL-2 melanoma was 118%; in the test on SN12C renal it was 106%; in the test with UO-31 renal it was 82.7%; in the test on ACHN renal, 100%; with CAKI-1 renal, 92.9%; in the test with A498 renal, 97.4%. Besides, the growth in the test with CCRF-CEM leukemia is 95.5%; in the test with MOLT-4 leukemia, 109%.
Consider `CCOc1ccc2c(c1)/C(=C\C=C\C1CC(C)C3CC(OCC)CCC3N1CC)CC(C)N2CC` (configuration not stated), for which the growth in the test with SK-MEL-2 melanoma was -54.6% (active); in the test on SN12C renal, 6.7% (active); with UO-31 renal, 0.241% (active); with ACHN renal it was 12%; in the test with CAKI-1 renal, 17.9%; in the test on A498 renal, 15%. The growth is -40.3% (active) in the test with CCRF-CEM leukemia and -42.5% (active) in the test with MOLT-4 leukemia.
Turning to `Cc1cc(N/N=C/c2ccccn2)nc2ccccc12`, the growth is 50.2% with SK-MEL-2 melanoma; 17.4% in the test on SN12C renal; -8.77% (active) in the test on UO-31 renal; 34.1% in the test on TK-10 renal; 0.182% (active) with ACHN renal; -8.9% (active) in the test with CAKI-1 renal. Moreover, the growth in the test with A498 renal is 27.7%; with CCRF-CEM leukemia, 2.52% (active); in the test with MOLT-4 leukemia it was 5.97% (active).
With `CCCCCCCCCCCCCCCC[N+]1(C)CCCC1c1cccnc1` (configuration not stated), the growth in the test with SK-MEL-2 melanoma was 98.1%; in the test with SN12C renal, 44.5%; in the test with UO-31 renal, 91.3%; with TK-10 renal, 49.7%; in the test with ACHN renal, 85.6%; in the test on CAKI-1 renal, 92.9%. Moreover, the growth in the test on CCRF-CEM leukemia was 38.7%; in the test with MOLT-4 leukemia, 33%.
`CCCCCCCCCCCCCCCCCC1=NCCCN1CCO`: the growth in the test with SK-MEL-2 melanoma is 111%; with SN12C renal, 96.8%; in the test on UO-31 renal, 93.4%; in the test with TK-10 renal, 116%; in the test on ACHN renal, 112%; with CAKI-1 renal it was 105%. For the same compound, the growth in the test on CCRF-CEM leukemia is 97.4%; in the test on MOLT-4 leukemia, 102%.
On to `N#CC1c2ccccc2C=CN1C(=O)CCCl` (configuration not stated), for which the growth in the test on SK-MEL-2 melanoma is 94.1%; with SN12C renal, 107%; with UO-31 renal it was 60.6%; in the test with TK-10 renal, 14.9%; in the test on ACHN renal it was -6.33% (active); in the test on A498 renal it was 132%. For the same compound, the growth with CCRF-CEM leukemia was 8.12% (active); with MOLT-4 leukemia, 81.3%.
As to `CCCCCCCCCCCC1=NCCCN1CCCC`, the growth in the test on SK-MEL-2 melanoma was 107%; in the test with SN12C renal, 98.4%; in the test with UO-31 renal it was 84.3%; with TK-10 renal, 108%; in the test on ACHN renal it was 104%; with CAKI-1 renal, 111%. Besides, the growth with CCRF-CEM leukemia was 87.4%; in the test with MOLT-4 leukemia, 92%.
For the compound `N#Cc1c2ccccc2nc2ccccc12`, the growth was 125% in the test with SK-MEL-2 melanoma; 93.5% in the test on SN12C renal; 77.5% in the test on UO-31 renal; 98% with CAKI-1 renal; 67.1% in the test on A498 renal; 98.2% with CCRF-CEM leukemia. In addition, the growth with MOLT-4 leukemia was 97.1%.
On to `CC(C)(C)CC(C)(C)c1ccc(OCCOCCSC(=N)N)cc1`, for which the growth in the test on SK-MEL-2 melanoma is 85%; in the test on SN12C renal it was 55%; in the test on UO-31 renal, 53.2%; in the test on TK-10 renal, 78%; with ACHN renal, 33.5%; in the test with CAKI-1 renal it was 65.3%. The growth in the test on A498 renal is 75.3%; in the test with CCRF-CEM leukemia, 0.0306% (active); with MOLT-4 leukemia it was 14.4%.
On to `O=C/C=C/c1ccc([N+](=O)[O-])cc1`, for which the growth with SK-MEL-2 melanoma is 103%; in the test on SN12C renal, 102%; in the test on UO-31 renal, 84.2%; with TK-10 renal it was 99.9%; with ACHN renal, 112%; with CAKI-1 renal, 100%. In addition, the growth in the test with A498 renal is 78.6%; in the test on CCRF-CEM leukemia it was 87.6%; in the test with MOLT-4 leukemia, 82.1%.
